High-throughput results as filed in PubChem.
A selection: hits, their analogues and other compounds. The true share with any hit is near 10%.
HP1b binding inh = HTS for Inhibitors of HP1-beta Chromodomain Interactions with Methylated Histone Tails; Chromobox protein homolog 1 (Homo sapiens), P83916; AlphaScreen HP1-beta / biotin-H3K9me3 peptide binding; Potency, µM (titrated, usually from 114 µM), for the others: top-dose activity change, negative = inhibition, usual class: inhibitors; 0.56% of 390,000 active; AID 540317, 2011; further: nearly all actives have a fitted effect of over 70% in size
Target sequence (P83916 whole entry, looked up): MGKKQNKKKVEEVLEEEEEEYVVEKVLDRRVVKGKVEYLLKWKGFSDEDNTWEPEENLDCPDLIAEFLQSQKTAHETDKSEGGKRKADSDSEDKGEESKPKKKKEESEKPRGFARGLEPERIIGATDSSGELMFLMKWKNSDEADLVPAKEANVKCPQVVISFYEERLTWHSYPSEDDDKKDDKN
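Compound inhibition of the preformed complex between 50 nM HP1-beta and 50 nM biotinylated H3K9me3 peptide was read by AlphaScreen. Buffer was PBS pH 7.4 with 0.01% Tween-20. Incubations ran 30 min at room temperature, with 10 ug/mL donor/acceptor beads.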
JMJD2A Tudor inh = qHTS Assay for Inhibitors of JMJD2A-Tudor Domain; Lysine-specific demethylase 4A (Homo sapiens), O75164; AlphaScreen JMJD2A-Tudor / H3K4me3 peptide binding; Potency, µM (highest dose often 114 µM), for inactives: top-dose activity change, negative = inhibition, hits mostly inhibitors; 4.4% of 390,000 active; further: on the % scale 0 is the no-effect control and ±100 the full control effect; nearly all actives have a fitted effect of over 50% in size
G9a block = qHTS Assay for Inhibitors of Histone Lysine Methyltransferase G9a | Histone-lysine N-methyltransferase EHMT2 (Homo sapiens), Q96KQ7 | G9a H3K9 monomethylation, AlphaScreen, 2 h | Potency, µM (doses to about 102 µM), for inactives: top-dose activity, negative = inhibition, usual class: inhibitors | 8.8% of 350,000 active; further: on the % scale 0 is the no-effect control and ±100 the full control effect; nearly all actives have a fitted effect of over 75% in size
Target sequence (Q96KQ7 913-1193 limits assumed): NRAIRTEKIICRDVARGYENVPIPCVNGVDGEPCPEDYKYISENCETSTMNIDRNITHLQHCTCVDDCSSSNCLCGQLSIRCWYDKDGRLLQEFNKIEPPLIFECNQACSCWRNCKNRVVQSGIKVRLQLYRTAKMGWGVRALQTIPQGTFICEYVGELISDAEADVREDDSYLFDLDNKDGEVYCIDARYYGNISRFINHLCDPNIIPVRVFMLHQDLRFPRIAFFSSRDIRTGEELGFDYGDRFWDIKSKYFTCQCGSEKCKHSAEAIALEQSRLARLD
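G9a (20 nM) preincubated 15 min RT with compounds, then 500 nM biotinylated H3K9 peptide and 20 uM SAM added; 2 h RT reaction. Monomethyl-H3K9 product detected by AlphaScreen with anti-H3K9me1 antibody, streptavidin donor and anti-rabbit IgG acceptor beads.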
GLS inh = qHTS for Inhibitors of Glutaminase (GLS); Glutaminase kidney isoform, mitochondrial (Homo sapiens), O94925; GLS enzymatic activity, qHTS titration; Potency, µM (titrated, usually from 45.5 µM), for the others: top-dose activity change, negative = inhibition, most hits filed as inhibitors; 0.21% of 410,000 active; AID 624170, 2012; further: on the % scale 0 is the no-effect control and ±100 the full control effect
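Two-point fluorescence kinetic (t0, 30 min RT) for hKGA; glutamate detected via glutamate oxidase–HRP–Amplex Red. Substrate: 1 mM L-glutamine solution; buffer 45 mM KH2PO4, pH 8.2.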
BAZ2B inh = qHTS Assay for Inhibitors of BAZ2B. AlphaScreen BAZ2B-H3K14Ac peptide displacement. Potency, µM (titrated, usually from 114 µM), for the others: at the highest dose activity change, negative = inhibition, usual class: inhibitors. 4.4% of 360,000 active; further: on the % scale 0 is the no-effect control and ±100 the full control effect; nearly all actives have a fitted effect of over 60% in size
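BAZ2B (50 nM) with biotin-H3(5-23)K14Ac peptide (50 nM) in PBS pH 7.4, 0.01% Tween-20, preformed 30 min, then compound 30 min at room temperature; top concentration 110uM. AlphaScreen streptavidin donor/nickel chelate acceptor beads (10 ug/mL final), 20 min dark, signal read.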
An asterisk follows results filed as active; u = inconclusive; x = no result given; ! = not active in a repeat; [ ] = remark or other dose. The call rests on the fitted dose curve; in most records, active means well fitted curve in the direction sought with a large enough effect; inconclusive means small, poorly fitted or top-dose-only effect, or another doubt; inactive means no such curve, though single readings can be large; an effect the other way counts as inactive or inconclusive. Potency means the concentration at half of the fitted maximal effect.

SMILES | HP1b binding inh | JMJD2A Tudor inh | G9a block | GLS inh | BAZ2B inh
Cc1nc(NC(=O)c2ccccc2)sc1-c1csc(Nc2ccc(C(=O)O)cc2)n1 | 39.8µM* | 22.4µM* | x | -0.9% | 10µM*
Cc1cnc(CN2CCc3c([nH]c4ccccc34)C2C2CCCCC2)[nH]1 (centres undefined) | -6.1% | -19.5%[57.1 µM] | -3.1% | -12.4% | -18.4%
Cc1ccc(CNC(=O)c2sc3nc4c(c(C(F)(F)F)c3c2N)CCC4)cc1 | 60.8% | 16.0% | -0.8% | 5.7% | 10.0%
COCCCn1c(-c2ccco2)nc2ccccc2c1=O | 37.3% | -7.9% | -0.9%[59 µM] | -5.2% | 3.5%
Cc1ccc(CNC(=O)CSc2ccsc2[N+](=O)[O-])cc1 | 25.9% | -4.1% | u | 6.8% | -37.8%
Cc1cc(C(=O)COC(=O)c2ccc(F)cc2)c(C)n1C | 38.0% | -8.3% | x | 7.5% | x
O=C1CC(N2CCN(c3nc4ccccc4s3)CC2)C(=O)N1c1ccc(F)cc1 (centres undefined) | 37.9% | -6.5% | 18.3%[59 µM] | -11.3% | -10.3%
COc1cccc(CN(C)CC(O)COc2cc(Cl)ccc2Cl)c1 (centres undefined) | u | 6.31µM* | -16.9% | 6.1% | 56.2µM*
Cc1ccc(S(=O)(=O)N2CCNC(=O)C2)c(C)c1 | 20.6% | -6.1% | 56.2µM* | 7.7% | -1.7%
COc1ccc(C)cc1Nc1n[n+](-c2ccccc2)c(-c2c(Cl)cccc2Cl)s1 | u | 50.1µM* | 39.8µM* | 23.1% | 15.8µM*
Cc1cc(=O)[nH]c2c(C)cc(S(=O)(=O)N3CCOCC3)cc12 | 24.8% | 4.3% | x | -4.5% | x
O=S(=O)(Nc1cc(Sc2ncn[nH]2)c(O)c2ccccc12)c1ccccc1 | 3.55µM* | 3.55µM* | 1.41µM* | 0.0% | 28.2µM*
COc1ccc(OCCCC(=O)N2CCCc3ccccc32)cc1 | 15.6% | -4.9% | 4.3%[12.7 µM] | 0.9% | 8.7%
O=S(=O)(c1cccs1)n1cccn1 | 63.5% | -18.4% | 5.4%[12.7 µM] | -9.6% | -10.5%
O=C(N/N=C/c1ccncc1)c1cc2ccccc2cc1O | 27.3% | -33.0% | u | u | -30.5%
CC(=O)C1=C(O)C(=O)N(CCc2c[nH]c3ccccc23)C1c1ccc(C)cc1 (centres undefined) | 17.4% | -26.2% | 44.7µM* | 19.0% | -16.3%
Cc1nc2cc(NC(=O)N3CCC(c4ccccc4)C3)ccc2n1C (centres undefined) | 24.4% | -9.6% | 6.8%[59 µM] | 26.4% | -4.2%
Cc1ccccc1-n1c(SCC(=O)c2cc(C)n(C)c2C)nnc1-c1ccncc1 | 1.1% | -26.7%[57.1 µM] | 70.8µM* | -10.9% | u
Cc1nn(-c2ccccc2)cc1C(c1c(N)[nH]c(=S)[nH]c1=O)c1c(N)[nH]c(=S)[nH]c1=O | 13.9% | -15.0%[11.4 µM] | 31.6µM* | -14.1% | -36.3%
Cc1ccc(-n2nc3c(N4CCC(C(=O)NCc5ccc(C)o5)CC4)nnc(C)c3c2C)cc1 | 41.8% | 44.7µM* | u | -49.1% | 50.1µM*
Cc1ccc(S(=O)(=O)NN2CCCCCC2)cc1 | x | x | x | 12.4% | x
O=C(Nc1cccc(F)c1)N1CCc2nc(NCc3cccc(Oc4ccccc4)c3)ncc2C1 | x | x | x | 5.3% | x
CCOC(=O)c1c(NC(=O)c2ccccc2Cl)sc2c1CCc1ccccc1-2 | 12.6% | 8.0% | 4.47µM* | 10µM* | 24.9%
COc1ccc(N2CCN(C(=O)c3ccc(CSc4ccccc4)cc3)CC2)cc1 | u | u | u | 17.8% | 44.7µM*
CCOC(=O)c1c(NC(=O)c2ccccc2)sc2c1CCc1ccccc1-2 | 24.5% | 43.8% | u | -9.3% | 0.9%
SMILES | HP1b binding inh | JMJD2A Tudor inh | G9a block | GLS inh | BAZ2B inh
O=C(c1ccc(C(F)(F)F)cc1)N1CCC(=O)N(C(COCc2ccccc2)Cc2ccccc2)CC1 (centres undefined) | 49.8% | -15.0% | 56.2µM* | 0.1% | -38.5%
C[C@H](NC(=O)c1nc[nH]c1C(=O)NCCCCCNC(=O)OC(C)(C)C)c1ccccc1 | 32.5% | -28.2% | 12.8%[2.33 µM] | -1.4% | 4.4%
Cc1cc(C)cc(Nc2ccc(C(=O)O)cc2N)c1 | -3.6% | u | u | -26.7% | -6.5%
CCOc1ccc(C(=O)NCCO)cc1 | 30.0% | -16.0% | -29.1% | 1.9% | -7.5%
COc1ccc(N=Nc2nc3cc(Br)c(Br)cc3n2C)c(OC)c1 | 44.7µM* | 31.6µM* | u | -13.3% | 35.5µM*
CCN(CC)S(=O)(=O)c1ccc2c(c1)N(CC(=O)Nc1ccc(C)cc1C)C(=O)C1CCCN21 (centres undefined) | 50.4% | -15.9% | 14.1µM* | 3.4% | -14.6%
COc1cc(OC)cc(C(=O)N2CCN(C3CCCCC3)CC2)c1 | u | 22.4µM* | x | 1.6% | u
O=C(O)c1cccc(NC(=S)NC(=O)c2ccc(-c3ccc(Cl)cc3)o2)c1 | -25.3% | u | 44.7µM* | -0.9% | u
CN(C(=O)c1cccc(NC(=O)Cc2ccc(NC(=O)C3CCN(C(=O)C4CCC4)CC3)cc2)c1)C1CCC1 | 38.3% | -8.9% | x | -2.0% | x
COc1cc(OC)c(C=CC(=O)c2ccccc2O)c(OC)c1 | 28.2µM* | u | x | -6.2% | x
COc1ccc(OC)c(C(O)c2coc3ccc(O)c(CN4CCOCC4)c23)c1 (centres undefined) | 4.7% | 89.1µM* | 8.4%[59 µM] | 5.5% | -22.8%
Cc1cc(C)n(C(=O)CNC(=O)c2ccco2)n1 | 19.7% | -24.4% | 70.8µM* | -0.6% | 2.6%
COc1ccc(CNC(=O)CN2CCC(NC(=O)c3cccc(OC)c3)CC2)cc1 | -32.8%[57 µM] | 1µM* | x | u | x
O=C(OCC(=O)N1CCN(C(=O)c2ccco2)CC1)c1ccccc1NCCO | -1.7% | 31.6µM* | 4.1%[0.501 µM] | 37.6% | u
Cc1ccc(NC2=C(c3ccc(C(F)(F)F)cc3)C(=O)c3ccccc32)cc1C | -0.2% | 56.2µM* | 2.82µM* | -17.2% | 56.2µM*
COc1ccc(-c2csc(Nc3cccnc3)n2)cc1OC | 60.2% | -16.0%[57.1 µM] | 50.1µM* | -3.9% | -5.6%
CCOC(=O)N1CCC(NS(=O)(=O)c2cc(Br)cnc2N)CC1 | 11.5% | -9.6% | -2.4% | -0.5% | 3.3%
CC(Sc1nc2sc3c(c2c(=O)n1-c1ccccc1)CCCC3)C(=O)O (centres undefined) | 28.3% | 4.8% | x | -6.0% | -5.0%
O=C(CSc1ccccc1)Nc1ccc2c(c1)OCO2 | 12.6% | 1.4% | 3.4% | -1.5% | 0.3%
CCOc1ccc(/C=N/NC(=O)C2(O)c3ccccc3-c3ccccc32)cc1 | 4.5% | 89.1µM* | 35.8%[59 µM] | -10.0% | 0.1%
CCOC(=O)CN(C(=O)CSc1nnc(-c2ccncc2)n1CCCN(C)C)c1ccccc1 | u | u | 2.82µM* | 0.6% | 50.1µM*
O=C1c2ccccc2C(=O)C1c1ccc(Cl)cc1 | 9.0% | -19.0% | 44.7µM* | 0.3% | u
